# Targets with a hit are over-represented here; the source holds about 8,800 in all. About 0.5% of all pairs of compound and target were hits. Values without a mark were called inactive.
# How the values were obtained:
# Test in all cases: log2 fold change, soluble protein after heating vs DMSO (PISA); higher = thermal stabilisation; K562 lysate, 10 uM; active = over 0.2 and 3.5 SD of the protein, either way, in both replicates (recomputed)
# nilotinib = compound: Cc1cn(-c2cc(NC(=O)c3ccc(C)c(Nc4nccc(-c5cccnc5)n4)c3)cc(C(F)(F)F)c2)cn1 [nilotinib]
# Procedure, shortened: (§1)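 K562 pellets were dounce-homogenised in PBS pH 7.4 with 1 mM MgCl2, and the crude extract at 1 mg/mL protein was treated with 10 μM compound for 30 min. Aliquots were heated for 3 min across 48°C-58°C, pooled, and brought to 0.5% NP-40 at 4°C; soluble protein was the supernatant after 21,000xg for 90 min. Soluble protein was quantified by TMTpro 16plex LC-MS/MS with channel sums equalised, and reported as log2 fold change in thermal stability against DMSO controls, with values from duplicates.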
# [1] = compound: Cc1nc(Nc2n[nH]c3c2CN(C(=O)N[C@H](CN(C)C)c2ccccc2)C3(C)C)c2sccc2n1
# Procedure, shortened: as §1
# dasatinib = compound: Cc1nc(Nc2ncc(C(=O)Nc3c(C)cccc3Cl)s2)cc(N2CCN(CCO)CC2)n1 [dasatinib]
# Procedure, shortened: as §1
# [2] = compound: Cc1ncc(-c2ccnc(Nc3ccc(S(C)(=O)=O)cc3)n2)n1C(C)C
# Procedure, shortened: as §1
# [3] = compound: Cn1cc(-c2ccc3c(c2)CCN3C(=O)Cc2cccc(C(F)(F)F)c2)c2c(N)ncnc21
# Procedure, shortened: as §1
# quisinostat = compound: Cn1cc(CNCC2CCN(c3ncc(C(=O)NO)cn3)CC2)c2ccccc21 [quisinostat]
# Procedure, shortened: as §1
# tipifarnib = compound: Cn1cncc1[C@@](N)(c1ccc(Cl)cc1)c1ccc2c(c1)c(-c1cccc(Cl)c1)cc(=O)n2C [tipifarnib]
# Procedure, shortened: as §1
# [4] = compound: NC(=O)Nc1cc(-c2cccc(F)c2)sc1C(=O)N[C@H]1CCCNC1
# Procedure, shortened: as §1
# [5] = compound: NC(=O)c1cnc(N[C@@H]2CCCC[C@@H]2N)nc1Nc1cccc(-n2nccn2)c1
# Procedure, shortened: as §1
# [6] = compound: NC1(c2ccc(-c3nc4ccn5c(=O)[nH]nc5c4cc3-c3ccccc3)cc2)CCC1
# Procedure, shortened: as §1
# Sequence of UniProt P21964 (P21964 whole entry, looked up): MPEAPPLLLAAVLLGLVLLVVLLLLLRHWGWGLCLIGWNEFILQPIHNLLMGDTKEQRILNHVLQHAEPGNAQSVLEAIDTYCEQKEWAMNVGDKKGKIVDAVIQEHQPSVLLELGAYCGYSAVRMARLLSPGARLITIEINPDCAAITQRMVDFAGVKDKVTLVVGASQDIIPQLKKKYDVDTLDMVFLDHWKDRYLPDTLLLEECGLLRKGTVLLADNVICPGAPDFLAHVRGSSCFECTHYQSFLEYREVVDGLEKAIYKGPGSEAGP
# Sequence of UniProt P51790 (P51790 whole entry, looked up): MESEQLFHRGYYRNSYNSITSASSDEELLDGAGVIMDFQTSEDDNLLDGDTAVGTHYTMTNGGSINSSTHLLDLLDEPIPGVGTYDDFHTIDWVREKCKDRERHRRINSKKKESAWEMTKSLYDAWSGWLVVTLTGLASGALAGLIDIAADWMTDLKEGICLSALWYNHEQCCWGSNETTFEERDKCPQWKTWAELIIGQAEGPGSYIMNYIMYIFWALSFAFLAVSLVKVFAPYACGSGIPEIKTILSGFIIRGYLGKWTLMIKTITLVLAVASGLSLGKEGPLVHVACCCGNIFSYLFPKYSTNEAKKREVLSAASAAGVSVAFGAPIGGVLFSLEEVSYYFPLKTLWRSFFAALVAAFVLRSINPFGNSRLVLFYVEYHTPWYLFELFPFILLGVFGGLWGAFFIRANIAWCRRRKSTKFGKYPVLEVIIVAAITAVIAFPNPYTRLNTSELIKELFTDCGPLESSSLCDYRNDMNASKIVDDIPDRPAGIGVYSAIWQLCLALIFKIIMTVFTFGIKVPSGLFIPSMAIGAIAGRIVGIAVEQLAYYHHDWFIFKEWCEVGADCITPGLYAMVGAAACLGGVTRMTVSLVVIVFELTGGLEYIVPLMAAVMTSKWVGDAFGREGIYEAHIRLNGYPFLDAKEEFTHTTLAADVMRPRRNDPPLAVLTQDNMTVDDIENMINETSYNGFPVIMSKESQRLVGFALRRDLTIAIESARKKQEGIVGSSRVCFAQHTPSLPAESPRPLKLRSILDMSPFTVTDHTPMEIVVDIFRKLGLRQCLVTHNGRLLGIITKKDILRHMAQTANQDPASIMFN
# Sequence of UniProt P12111 (P12111 whole entry, looked up): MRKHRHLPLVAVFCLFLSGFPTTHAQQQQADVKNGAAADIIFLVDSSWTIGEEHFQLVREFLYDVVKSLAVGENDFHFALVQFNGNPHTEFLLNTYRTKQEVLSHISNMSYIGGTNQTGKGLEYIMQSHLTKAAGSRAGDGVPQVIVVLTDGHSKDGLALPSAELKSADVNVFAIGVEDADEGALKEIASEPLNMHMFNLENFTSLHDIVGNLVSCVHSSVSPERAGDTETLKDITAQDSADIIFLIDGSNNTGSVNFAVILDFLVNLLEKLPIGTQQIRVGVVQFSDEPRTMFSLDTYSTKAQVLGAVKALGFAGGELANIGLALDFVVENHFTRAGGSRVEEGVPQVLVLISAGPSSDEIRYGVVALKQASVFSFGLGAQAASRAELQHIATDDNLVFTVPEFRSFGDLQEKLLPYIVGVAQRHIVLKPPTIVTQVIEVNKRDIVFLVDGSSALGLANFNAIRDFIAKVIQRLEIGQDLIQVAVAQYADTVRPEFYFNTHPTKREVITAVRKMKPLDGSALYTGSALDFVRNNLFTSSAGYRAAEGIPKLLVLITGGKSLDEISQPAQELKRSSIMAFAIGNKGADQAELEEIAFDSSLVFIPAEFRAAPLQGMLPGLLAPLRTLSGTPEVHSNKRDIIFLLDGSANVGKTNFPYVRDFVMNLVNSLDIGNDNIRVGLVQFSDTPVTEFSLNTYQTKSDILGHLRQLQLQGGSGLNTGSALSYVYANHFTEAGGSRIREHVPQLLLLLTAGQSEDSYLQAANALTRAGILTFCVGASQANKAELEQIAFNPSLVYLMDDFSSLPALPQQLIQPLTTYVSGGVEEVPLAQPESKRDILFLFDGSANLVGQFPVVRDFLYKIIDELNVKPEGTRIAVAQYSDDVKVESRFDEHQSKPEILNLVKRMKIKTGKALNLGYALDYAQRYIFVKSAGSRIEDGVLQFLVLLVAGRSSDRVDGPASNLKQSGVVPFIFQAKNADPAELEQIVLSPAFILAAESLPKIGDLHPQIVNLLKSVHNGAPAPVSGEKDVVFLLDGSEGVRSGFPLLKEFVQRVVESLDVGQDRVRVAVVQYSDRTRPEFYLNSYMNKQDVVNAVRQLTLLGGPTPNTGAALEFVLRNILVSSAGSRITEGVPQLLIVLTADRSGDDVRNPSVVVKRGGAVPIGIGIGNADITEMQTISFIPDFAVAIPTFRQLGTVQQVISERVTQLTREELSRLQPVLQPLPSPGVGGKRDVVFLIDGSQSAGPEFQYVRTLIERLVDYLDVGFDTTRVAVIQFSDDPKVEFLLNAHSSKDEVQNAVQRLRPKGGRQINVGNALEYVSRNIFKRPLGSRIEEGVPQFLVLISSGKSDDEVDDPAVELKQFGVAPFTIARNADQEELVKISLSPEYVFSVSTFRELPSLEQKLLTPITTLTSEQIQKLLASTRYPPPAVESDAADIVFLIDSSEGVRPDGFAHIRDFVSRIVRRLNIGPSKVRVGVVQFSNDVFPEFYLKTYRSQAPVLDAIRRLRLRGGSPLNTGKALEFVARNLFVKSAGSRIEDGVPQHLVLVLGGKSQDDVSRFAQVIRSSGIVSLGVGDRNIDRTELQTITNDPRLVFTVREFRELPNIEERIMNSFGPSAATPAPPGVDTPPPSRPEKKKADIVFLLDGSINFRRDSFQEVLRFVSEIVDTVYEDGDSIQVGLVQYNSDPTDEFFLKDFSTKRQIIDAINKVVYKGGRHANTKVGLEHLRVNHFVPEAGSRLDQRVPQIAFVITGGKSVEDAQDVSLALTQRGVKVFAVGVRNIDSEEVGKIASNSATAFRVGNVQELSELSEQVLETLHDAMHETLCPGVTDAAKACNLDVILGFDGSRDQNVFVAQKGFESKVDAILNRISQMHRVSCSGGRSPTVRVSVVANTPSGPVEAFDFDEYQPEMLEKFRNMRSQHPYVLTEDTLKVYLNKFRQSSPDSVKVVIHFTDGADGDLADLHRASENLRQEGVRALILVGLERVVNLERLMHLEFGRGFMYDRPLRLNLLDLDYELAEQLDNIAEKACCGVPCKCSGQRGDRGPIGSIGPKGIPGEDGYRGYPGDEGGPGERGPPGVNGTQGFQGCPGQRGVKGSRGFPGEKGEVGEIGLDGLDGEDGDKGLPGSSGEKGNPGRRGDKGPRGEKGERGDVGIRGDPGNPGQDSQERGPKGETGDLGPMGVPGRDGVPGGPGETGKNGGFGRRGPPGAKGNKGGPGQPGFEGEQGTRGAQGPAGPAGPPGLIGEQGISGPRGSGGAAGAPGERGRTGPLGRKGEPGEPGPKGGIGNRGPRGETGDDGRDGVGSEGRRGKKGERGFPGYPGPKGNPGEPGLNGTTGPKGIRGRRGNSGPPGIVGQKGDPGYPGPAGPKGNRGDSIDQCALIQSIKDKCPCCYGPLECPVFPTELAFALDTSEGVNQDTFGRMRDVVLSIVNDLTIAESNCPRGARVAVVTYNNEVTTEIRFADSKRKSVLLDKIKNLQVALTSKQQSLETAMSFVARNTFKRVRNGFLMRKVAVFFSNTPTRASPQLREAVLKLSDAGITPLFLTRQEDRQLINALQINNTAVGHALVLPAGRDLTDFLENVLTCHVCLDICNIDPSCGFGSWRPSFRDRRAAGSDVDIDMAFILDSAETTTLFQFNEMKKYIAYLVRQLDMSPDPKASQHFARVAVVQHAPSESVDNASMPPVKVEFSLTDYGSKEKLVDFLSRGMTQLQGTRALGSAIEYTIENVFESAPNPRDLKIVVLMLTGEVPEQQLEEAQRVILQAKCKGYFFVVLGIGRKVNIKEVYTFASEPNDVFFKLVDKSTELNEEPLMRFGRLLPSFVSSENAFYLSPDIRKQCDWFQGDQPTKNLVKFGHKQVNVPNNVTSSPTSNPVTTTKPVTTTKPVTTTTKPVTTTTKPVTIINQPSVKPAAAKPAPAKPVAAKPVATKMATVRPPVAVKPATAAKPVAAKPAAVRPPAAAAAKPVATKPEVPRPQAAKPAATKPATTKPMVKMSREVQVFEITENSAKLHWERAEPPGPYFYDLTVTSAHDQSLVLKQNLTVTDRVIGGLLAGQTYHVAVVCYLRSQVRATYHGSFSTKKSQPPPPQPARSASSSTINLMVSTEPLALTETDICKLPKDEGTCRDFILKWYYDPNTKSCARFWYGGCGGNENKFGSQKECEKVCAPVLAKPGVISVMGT
# Sequence of UniProt Q8WYA6 (Q8WYA6 whole entry, looked up): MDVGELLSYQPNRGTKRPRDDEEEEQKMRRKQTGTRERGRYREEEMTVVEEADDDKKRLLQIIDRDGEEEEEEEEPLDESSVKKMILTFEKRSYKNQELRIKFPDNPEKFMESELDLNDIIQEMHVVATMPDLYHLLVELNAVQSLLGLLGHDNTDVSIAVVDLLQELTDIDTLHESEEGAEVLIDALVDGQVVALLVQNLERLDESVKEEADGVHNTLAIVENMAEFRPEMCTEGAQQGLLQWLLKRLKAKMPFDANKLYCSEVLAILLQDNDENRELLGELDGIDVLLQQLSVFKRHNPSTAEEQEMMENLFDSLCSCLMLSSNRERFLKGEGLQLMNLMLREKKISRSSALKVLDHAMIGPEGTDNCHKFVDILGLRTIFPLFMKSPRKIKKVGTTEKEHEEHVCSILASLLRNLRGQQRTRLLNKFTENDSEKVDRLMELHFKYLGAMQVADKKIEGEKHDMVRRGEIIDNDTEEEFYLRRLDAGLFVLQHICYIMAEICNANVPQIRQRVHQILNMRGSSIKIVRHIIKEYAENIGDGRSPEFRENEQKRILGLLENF
# Sequence of UniProt P24311 (P24311 whole entry, looked up): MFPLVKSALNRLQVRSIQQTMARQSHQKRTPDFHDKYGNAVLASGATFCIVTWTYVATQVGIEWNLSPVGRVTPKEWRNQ
# Sequence of UniProt O14810 (O14810 whole entry, looked up): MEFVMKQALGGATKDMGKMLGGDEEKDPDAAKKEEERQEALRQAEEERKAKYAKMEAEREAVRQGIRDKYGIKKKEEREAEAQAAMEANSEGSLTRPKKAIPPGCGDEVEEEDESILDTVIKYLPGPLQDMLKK
Target,log2 fold change (nilotinib),log2 fold change [1],log2 fold change (dasatinib),log2 fold change [2],log2 fold change [3],log2 fold change (quisinostat),log2 fold change (tipifarnib),log2 fold change [4],log2 fold change [5],log2 fold change [6]
CMPK2 (UniProt Q5EBM0),-0.075,-0.01,-0.067,0.005,-0.011,-0.02,0.042,0.032,-0.006,0.013
CNOT4 isoform 6 (UniProt O95628),-0.004,0.053,0.034,0.057,0.013,0.107,-0.018,0.041,-0.022,0.008
CSDE1 isoform 4 (UniProt O75534),0.01,-0.018,-0.012,0.001,0.048,0.014,0.012,0.041,-0.009,-0.016
CLCN3 isoform 2 (UniProt P51790),0.017,-0.018,-0.012,0.006,-0.008,0.01,-0.012,0.04,0.022,0.024
CHEK2 (UniProt O96017),-0.022,0.285 (active),0.04,-0.007,0.05,-0.057,0.023,0.326 (active),0.013,0.035
CNP (UniProt P09543),0.033,0.023,-0.047,-0.007,0.003,-0.028,-0.055,-0.009,-0.007,-0.009
DNAH10 (UniProt Q8IVF4),0.017,0.014,-0.026,-0.024,-0.026,-0.251,0.025,0.012,-0.017,-0.072
DNAJC3 (UniProt Q13217),0.029,-0.019,0.074,0.008,0.023,0.11,-0.085,-0.055,0.012,0.005
CSNK1A1 (UniProt P48729),-0.04,0.045,0.088,0.123,-0.039,-0.04,-0.019,0.197,0.018,-0.07
COMT (UniProt P21964),-0.007,-0.029,-0.02,-0.018,0.02,-0.08,0.013,0.028,0.005,0.009
CLASP1 (UniProt Q7Z460),-0.015,0.021,-0.097,0.013,0.016,-0.085,-0.051,-0.022,0.012,-0.018
CHUK (UniProt O15111),-0.029,0.015,-0.091,0.035,0.059,-0.131,-0.015,0.078,-0.006,-0.116
COL6A5 (UniProt A8TX70),0.134,0.009,-0.11,-0.185,-0.038,-0.377,-0.236,0.017,0.051,-0.014
COX7B (UniProt P24311),0.001,0.017,-0.008,0.016,0.025,0.047,0.023,-0.03,-0.047,0
DDX20 (UniProt Q9UHI6),-0.009,0.008,-0.054,0.003,0.058,-0.058,-0.01,0.095,0.03,-0.024
CTNNBL1 (UniProt Q8WYA6),-0.034,0.02,0.025,-0.013,-0.065,-0.008,-0.019,0.02,0.011,-0.138
DIAPH1 (UniProt H9KV28),-0.027,-0.122,,0.053,,-0.093,-0.051,-0.001,0.05,0.111

Target,log2 fold change (nilotinib),log2 fold change [1],log2 fold change (dasatinib),log2 fold change [2],log2 fold change [3],log2 fold change (quisinostat),log2 fold change (tipifarnib),log2 fold change [4],log2 fold change [5],log2 fold change [6]
CSAD isoform 3 (UniProt Q9Y600),,,,,,-0.035,,-0.001,,-0.153
CLASP2 (UniProt O75122),0.013,-0.14,,-0.061,,-0.135,-0.242,-0.058,0.205,
COL6A3 (UniProt P12111),0.05,0.151,0.032,0.02,-0.055,0.123,-0.009,0,,-0.155
CNTN4 (UniProt Q8IWV2),0.127,-0.06,,0.306,,-0.561 (active),-0.006,0.151,0.072,-0.024
DDX4 (UniProt Q9NQI0),-0.108,0.043,0.014,-0.085,0.076,,0.028,,0.062,0.059
COPS9 (UniProt Q8WXC6),,,,,,,,,-0.074,0.214
CPLX1 (UniProt O14810),,,1.05 (active),,-0.134,,,,0.178,
DHX32 (UniProt Q7L7V1),-0.025,-0.027,,-0.044,,-0.015,-0.061,0.142,,0.108
CSNK1G3 isoform 4 (UniProt Q9Y6M4),,,,,,,,,0.083,
DAZAP1 (UniProt K7EQ02),-0.221,0.096,,0.119,,,-0.039,,,
CYP2S1 isoform 2 (UniProt Q96SQ9),,,0.116,,0.093,0.014,,-0.135,0.054,-0.056
CLASP1 isoform 4 (UniProt Q7Z460),-0.113,0.126,,0.09,,,-0.301,,,0.111
CHMP4A (UniProt H0YIN6),,,0.294,,-0.06,-0.502,,0.041,0.066,
CSNK1A1 isoform 3 (UniProt P48729),,,0.048,,-0.183,,,,,
DPY19L3 (UniProt Q6ZPD9),,,,,,-0.103,,0.034,0.045,-0.683 (active)
CNNM2 (UniProt Q9H8M5),,,-0.021,,-0.044,0.217,,-0.077,-0.001,-0.006
CYP4V2 (UniProt Q6ZWL3),,,-0.041,,0.049,0.103,,-0.026,-0.101,-0.033
